This is part of a sample that, as a whole, favours compounds with a hit. Of some 79,000 tested, about 15% had one in any assay. Activity calls are given as the source filed them. No stated cut-off is given here; in the data, active means growth inhibition above about 70%; inactive means the rest.
Columns and labels:
[1] = NCI Yeast Anticancer Drug Screen. Data for the rad50EPP+ strain (AID 151);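 further: 0% = growth of vehicle-treated control cultures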; conditions: S. cerevisiae rad50 mutant strain, active compounds read high
How it was run: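 Exposing the rad50EPP+ strain to each compound, growth was compared with vehicle-only cultures to give inhibition.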

[2] = NCI Yeast Anticancer Drug Screen. Data for the rad50 strain (AID 155);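 further: 0% = growth of vehicle-only cultures of the same strain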; conditions: S. cerevisiae rad50 strain growth inhibition, active compounds read high
How it was run: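 DNA repair mutant yeast, compound exposure, growth read-out; inhibition is taken relative to vehicle.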

[3] = NCI Yeast Anticancer Drug Screen. Data for the mec2-1 strain (AID 157); conditions: S. cerevisiae mec2-1 strain, active compounds read high
How it was run: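 Readout is yeast growth inhibition, normalised to vehicle-treated controls, in the mec2-1 strain exposed to compound.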

[4] = NCI Yeast Anticancer Drug Screen. Data for the rad14 strain (AID 159);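 further: 0% = growth of vehicle-treated control cultures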; conditions: S. cerevisiae rad14 strain growth inhibition, active compounds read high
How it was run: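 DNA repair-defective yeast, compound-exposed; % growth inhibition derived by comparison with vehicle-treated controls.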

[5] = NCI Yeast Anticancer Drug Screen. Data for the sgs1 mgt1 strain (AID 161);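 further: 0% = growth of cultures given vehicle only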; conditions: S. cerevisiae sgs1 mgt1 strain, active compounds read high
How it was run: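 Compounds are added to genetically altered yeast, and growth is compared with cultures given vehicle alone to give percent inhibition.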

[6] = NCI Yeast Anticancer Drug Screen. Data for the CLN2oe strain (AID 163);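 further: 0% = growth of vehicle-only control cultures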; conditions: S. cerevisiae CLN2oe strain, active compounds read high
How it was run: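 Values reflect how much compound exposure reduced yeast growth, referenced to vehicle-exposed cells. Assay organism is a strain with a defined genetic change affecting cell-cycle control.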

[7] = NCI Yeast Anticancer Drug Screen. Data for the cln2 rad14 strain (AID 165);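 further: 0% = growth equal to vehicle treated cultures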; conditions: S. cerevisiae cln2 rad14 strain, active compounds read high
How it was run: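 Relative to vehicle controls, growth inhibition of compound-treated cln2 rad14 yeast was recorded.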

[8] = NCI Yeast Anticancer Drug Screen. Data for the bub3 strain (AID 167); conditions: S. cerevisiae bub3 mutant strain, active compounds read high
How it was run: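 In this screen, a yeast mutant lacking normal mitotic checkpoint function is challenged with compound. Relative growth versus vehicle gives the inhibition value.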

[9] = NCI Yeast Anticancer Drug Screen. Data for the wt2 strain (AID 169);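 further: 0% = growth of vehicle-treated yeast cultures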; conditions: S. cerevisiae wt2 strain growth inhibition, active compounds read high
How it was run: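 Values express reduction in yeast growth under compound treatment, referenced to vehicle-treated cells.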

[10] = NCI Yeast Anticancer Drug Screen. Data for the mlh1 strain (AID 171);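 further: 0% = growth of vehicle-treated control cultures of the same strain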; conditions: S. cerevisiae mlh1 strain growth inhibition, active compounds read high
How it was run: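 Steps: expose the defined-mutant yeast strain to compound; expose a parallel culture to vehicle; measure growth; express compound effect as inhibition relative to the vehicle culture.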

[11] = NCI Yeast Anticancer Drug Screen. Data for the sgs1 strain (AID 173);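 further: 0% = growth of vehicle-only control cultures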; conditions: S. cerevisiae sgs1 mutant, active compounds read high
How it was run: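 Treat defined-mutant yeast with compound; measure growth; calculate inhibition relative to vehicle-treated cells.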

[12] = NCI Yeast Anticancer Drug Screen. Data for the mlh1 rad18 strain (AID 175); conditions: S. cerevisiae mlh1 rad18 strain growth inhibition, active compounds read high
How it was run: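 Test agents were incubated with a yeast strain of defined genotype (DNA damage repair defect). Inhibition of growth was derived by comparison with vehicle-exposed cultures.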

[13] = NCI Yeast Anticancer Drug Screen. Data for the rad18 strain (AID 177); conditions: S. cerevisiae rad18 mutant growth inhibition, active compounds read high
How it was run: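 A genetically defined yeast mutant impaired in DNA damage repair was treated with test compounds, then its growth was measured against cultures receiving vehicle alone.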

[14] = NCI Yeast Anticancer Drug Screen. Data for the wt1 strain (AID 149);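 further: 0% = growth of vehicle-treated wt1 cultures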; conditions: S. cerevisiae wt1 strain (SPY 50644) growth inhibition, active compounds read high
How it was run: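 wt1 strain grown with compound or vehicle; inhibition taken from the growth difference.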

[15] = NCI Yeast Anticancer Drug Screen. Data for the mgt1 strain (AID 153); conditions: S. cerevisiae mgt1 mutant growth inhibition, active compounds read high
How it was run: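 Genetically defined yeast (mgt1) treated with compound; inhibition of growth expressed against vehicle-treated controls.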

[16] = at 5.0 µM (retest, dose inferred, filed as 0.5)
[17] = at 50.0 µM (retest, dose inferred, filed as 5.0)

Measured: growth inhibition

Cc1ccc(Nc2n[nH]c(=S)s2)cc1C
inactive: [1]; at 1.2 µM -7% | [1]; at 3.7 µM -5% | [1]; at 11.0 µM -21% | [1]; at 33.0 µM -9% | [1]; at 100.0 µM 48% | [2]; at 1.2 µM 14% | [2]; at 3.7 µM 17% | [2]; at 11.0 µM 21% | [2]; at 33.0 µM 54% | [3]; at 1.2 µM 1% | [3]; at 3.7 µM 0% | [3]; at 11.0 µM 10% | [3]; at 33.0 µM 11% | [3]; at 50.0 µM 67.7% | [4]; at 1.2 µM -33% | [4]; at 3.7 µM -29% | [4]; at 11.0 µM -17% | [4]; at 33.0 µM 65% | [5]; [16] 5% | [6]; at 1.2 µM 3% | [6]; at 3.7 µM -8% | [6]; at 11.0 µM -5% | [6]; at 33.0 µM -10% | [7]; [16] 65% | [8]; at 1.2 µM 6% | [8]; at 3.7 µM 12% | [8]; [16] 38% | [8]; at 11.0 µM 18% | [8]; at 33.0 µM 36% | [9]; at 1.2 µM -33% | [9]; at 3.7 µM -23% | [9]; at 11.0 µM -28% | [9]; at 33.0 µM 28% | [10]; at 1.2 µM -34% | [10]; at 3.7 µM -21% | [10]; at 11.0 µM -15% | [10]; at 33.0 µM 28% | [11]; at 1.2 µM -28% | [11]; at 3.7 µM -35% | [11]; at 11.0 µM -28% | [11]; at 33.0 µM 28% | [12]; at 50.0 µM 69.7% | [13]; at 1.2 µM 1% | [13]; at 3.7 µM -1% | [13]; at 11.0 µM 12% | [13]; at 33.0 µM 67%
active: [2]; [16] 93% | [2]; [17] 94% | [2]; at 50.0 µM 78.8% | [2]; at 100.0 µM 84% | [3]; [16] 96% | [3]; [17] 95% | [3]; at 100.0 µM 79% | [4]; at 100.0 µM 89% | [5]; [17] 90% | [6]; at 100.0 µM 76% | [7]; [17] 92% | [8]; [17] 91% | [8]; at 100.0 µM 80% | [9]; at 100.0 µM 85% | [10]; at 100.0 µM 83% | [11]; at 100.0 µM 77% | [12]; [16] 99% | [12]; [17] 99% | [13]; at 100.0 µM 87%

Cc1cccc[c]1[Sn]([Cl])([S]/C(C#N)=N/N=C/c1ccc(N(C)C)cc1)[c]1ccccc1C
active: [15]; at 100.0 µM 91% | [2]; [17] 89% | [2]; at 50.0 µM 97.4% | [2]; at 100.0 µM 94% | [3]; [17] 90% | [3]; at 50.0 µM 98.2% | [3]; at 100.0 µM 93% | [4]; at 100.0 µM 93% | [5]; [17] 92% | [5]; at 50.0 µM 98.3% | [6]; at 100.0 µM 94% | [7]; [17] 89% | [7]; at 50.0 µM 97.1% | [8]; [17] 92% | [8]; at 50.0 µM 97.2% | [8]; at 100.0 µM 89% | [9]; at 100.0 µM 89% | [10]; at 100.0 µM 90% | [11]; at 100.0 µM 94% | [12]; [17] 86% | [12]; at 50.0 µM 98.4% | [13]; at 100.0 µM 92%
inactive: [14]; at 1.2 µM -4% | [14]; at 3.7 µM -3% | [14]; at 11.0 µM -8% | [14]; at 33.0 µM 35% | [14]; at 100.0 µM 48% | [15]; at 1.2 µM -3% | [15]; at 3.7 µM -6% | [15]; at 11.0 µM -8% | [15]; at 33.0 µM 37% | [2]; at 1.2 µM -3% | [2]; at 3.7 µM -1% | [2]; [16] 40% | [2]; at 11.0 µM 12% | [2]; at 33.0 µM 67% | [3]; at 1.2 µM 2% | [3]; at 3.7 µM -1% | [3]; [16] 9% | [3]; at 11.0 µM 8% | [3]; at 33.0 µM 51% | [4]; at 1.2 µM -1% | [4]; at 3.7 µM 3% | [4]; at 11.0 µM 11% | [4]; at 33.0 µM 58% | [5]; [16] 37% | [6]; at 1.2 µM 0% | [6]; at 3.7 µM 0% | [6]; at 11.0 µM 2% | [6]; at 33.0 µM 53% | [7]; [16] 25% | [8]; at 1.2 µM -8% | [8]; at 3.7 µM -6% | [8]; [16] 34% | [8]; at 11.0 µM 0% | [8]; at 33.0 µM 46% | [9]; at 1.2 µM -1% | [9]; at 3.7 µM -2% | [9]; at 11.0 µM -6% | [9]; at 33.0 µM 32% | [10]; at 1.2 µM 3% | [10]; at 3.7 µM -5% | [10]; at 11.0 µM -4% | [10]; at 33.0 µM 35% | [11]; at 1.2 µM -1% | [11]; at 3.7 µM -3% | [11]; at 11.0 µM -1% | [11]; at 33.0 µM 66% | [12]; [16] 47% | [13]; at 1.2 µM 0% | [13]; at 3.7 µM -2% | [13]; at 11.0 µM 10% | [13]; at 33.0 µM 61%

Cc1c(N=Nc2ccc(Cl)cc2)c(C)n(C2OC(CO)C(O)C(O)C2O)c(=S)c1C#N (stereo not drawn)
active: [1]; at 100.0 µM 81% | [15]; at 100.0 µM 91%
inactive: [1]; at 1.2 µM 5% | [1]; at 3.7 µM 19% | [1]; at 11.0 µM 40% | [1]; at 33.0 µM 66% | [15]; at 1.2 µM -1% | [15]; at 3.7 µM 1% | [15]; at 11.0 µM 12% | [15]; at 33.0 µM 66% | [2]; at 1.2 µM -3% | [2]; at 3.7 µM -9% | [2]; [16] -11% | [2]; at 11.0 µM -2% | [2]; at 33.0 µM 35% | [2]; [17] 52% | [2]; at 50.0 µM 60.4% | [2]; at 100.0 µM 66% | [3]; at 1.2 µM 2% | [3]; at 3.7 µM 3% | [3]; [16] -5% | [3]; at 11.0 µM 6% | [3]; at 33.0 µM 21% | [3]; [17] 40% | [3]; at 50.0 µM 60.2% | [3]; at 100.0 µM 28% | [4]; at 1.2 µM -2% | [4]; at 3.7 µM -3% | [4]; at 11.0 µM 6% | [4]; at 33.0 µM 28%

From PubChem BioAssay (NCI)
